Experimental data: PubChem BioAssay AID1212 (NMMLSC, 2008)
A number with no mark means an inactive call. Activity calls are given as the source filed them.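 The calls were made as follows: active = blocks over 60% of fluorescent estradiol binding at 10 µM; inactive = the rest.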

These compounds were tested against G-protein coupled estrogen receptor 1 (Homo sapiens) (UniProt Q99527) (assay: GPR30 competitive binders vs fluorescent estrogen, primary screen, cell-based, Cos7 GPR30-GFP, flow cytometry, 10 µM (AID 1212)). Settings: fluorescent estrogen competition, at 10 µM; active compounds read high.

Structure (SMILES) | outcome | inhibition
CSC(=O)CNC1(Cc2ccc(O)cc2)CCCCC1 | inactive | 
CCOc1cc2c(c([N+](=O)[O-])c1)NC(c1ccccc1)C1CC=CC21 (configuration not stated) |  | 38%
CCCCCCc1cc2c3c(c(=O)oc2cc1OCC(N)=O)CCC3 | inactive | 
COc1cc2c(cc1OC)C(Cc1ccc(O)cc1)N(C)CC2 (configuration not stated) |  | 1%
COc1ccc(-n2cc3c(c(C#N)c2=N)CC(C)(C)CC3=O)cc1 | inactive | 
O=c1oc2cc(O)c(Cl)cc2c2c1CCCC2 | inactive | 
COc1ccccc1C1Nc2c(C(=O)O)cccc2C2C3CCC(C3)C12 (configuration not stated) |  | 5%
CC(=O)Oc1ccc2c(c1)CCC1C2C(O)CC2(C)C(=O)CCC12 (configuration not stated) | inactive | 
Cc1ccc(-n2cc3c(c(C#N)c2=N)CC(C)(C)CC3=O)cc1 | inactive | 
CCc1cc2c3c(c(=O)oc2cc1OCC(=O)O)CCCC3 |  | 10%
O=C(O)COc1cc2oc(=O)c3c(c2cc1Cl)CCCC3 | inactive | 
CCOc1ccc(NS(=O)(=O)c2ccc3c(c2)[C@H]2C=CC[C@H]2[C@@H](c2cccc([N+](=O)[O-])c2)N3)cc1 |  | 20%
CC1CCN(Cc2c(O)ccc3c4c(c(=O)oc23)CCC4)CC1 | inactive | 
CCOC(=O)c1ccc2c(c1)C1C=CCC1C(c1cccc([N+](=O)[O-])c1)N2 (configuration not stated) |  | 48%
COc1cc([N+](=O)[O-])cc2c1N[C@@H](c1ccc(C(=O)O)cc1)[C@H]1CC=C[C@@H]21 |  | 91% (active)
COc1cc2c(cc1OC)CC(C)(C)N(Cc1ccco1)C2 |  | 5%
COc1cc([N+](=O)[O-])cc2c1NC(c1ccccc1Cl)C1CC=CC21 (configuration not stated) | inactive | 
CCc1cc2c3c(c(=O)oc2cc1OCC(=O)OC)CCCC3 | inactive | 
CCOC(=O)c1c(N)sc2c1CC(C)(C)NC2(C)C |  | 10%
COc1ccc(Oc2ccc3c(c2)c2c4n3CCNC4CCC2)cc1 (configuration not stated) | inactive | 
N#Cc1c2c(c(=O)n3c1[nH]c1ccccc13)CCCC2 |  | 15%
CCCOc1cc2oc(=O)c3c(c2cc1CC)CCCC3 | inactive | 
COc1cc2c(c([N+](=O)[O-])c1)NC(c1ccc(Br)cc1)C1CC=CC21 (configuration not stated) | inactive | 
COc1cc([C@@H]2Nc3ccc(S(=O)(=O)Nc4ccccc4F)cc3[C@@H]3C=CC[C@@H]32)cc(OC)c1OC |  | 17%
COc1cc(C2CC(=O)Nc3c2ccc2ccccc32)cc(Cl)c1O (configuration not stated) |  | 3%
CC1=CC(C)C2(CO)COC(c3ccccc3O)C1C2C (configuration not stated) | inactive | 
CC1(C)CC(=O)c2cn(-c3ccc(Cl)cc3)c(=N)c(C#N)c2C1 | inactive | 
